Results from PubChem BioAssay (Tox21).
Records with an inconclusive call do not appear. Unmarked numbers belong to inactive results. Calls of active or inactive are those of the source. Unless noted, the call rests on the fitted dose curve.

System: not listed separately
Assay: qHTS assay to identify small molecule antagonists of the thyroid receptor (TR) signaling pathway (AID 743065; active means well fitted inhibition curve with a large enough effect in the repeat runs; further: nearly all actives have a fitted effect of over 55% in size; further: potency means the concentration at half of the fitted maximal effect)
Conditions: GH3.TRE-Luc, T3-stimulated luciferase inhibition, 23.5 h; series mostly up to 70.3 µM; activity, negative = inhibition: at the top concentration
In short: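 GH3.TRE-Luc rat pituitary cells (two TREs driving luciferase) were dosed with compound, then stimulated with 1 nM T3 (final) for 23.5 h at 37 C. ONE-Glo luminescence was the read-out, with CellTiter-Fluor fluorescence as the cytotoxicity counter-screen.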
On the % scale 0 is the no-effect control and ±100 the full control effect.

SMILES	activity, negative = inhibition	Potency
CC(=O)Oc1ccc([N+](=O)[O-])cc1CCl	-3.35%	
O=C(Nc1cccc2c(=O)cc(-c3nn[nH]n3)oc12)c1ccc(OCCCCc2ccccc2)cc1	-4.54%	
Cc1ccccc1N=C(N)Nc1ccccc1C	-20.6%	
CCOC(=O)OC(C)OC(=O)[C@@H]1N2C(=O)[C@@H](NC(=O)[C@H](N)c3ccccc3)[C@H]2SC1(C)C (some centres not stated)	8.6% [at 32.5 µM]	
CC1=Nc2ccc3ccccc3c2C1(C)C	-0.128%	
CC(C)c1nc(CN(C)C(=O)N[C@H](C(=O)N[C@@H](Cc2ccccc2)C[C@H](O)[C@H](Cc2ccccc2)NC(=O)OCc2cncs2)C(C)C)cs1		10.6 µM (active)
CC1=C(CC=O)C(C)(C)CCC1	-6.62%	
O=C(/C=C/c1ccccc1)OCCc1ccccc1	3.18%	
CN1C(=O)OC(C)(C)C1=O		inactive
CCN(CC)CCNC(=O)COc1ccc(OC)cc1	12.5%	
CC1CC(OC(=O)C(O)c2ccccc2)CC(C)(C)N1C (configuration not stated)		inactive
Cc1ccc(CO)cc1	8.94% [at 95 µM]	
NC1[C@H]2CN(c3nc4c(cc3F)c(=O)c(C(=O)O)cn4-c3ccc(F)cc3F)C[C@@H]12 (some centres not stated)		9.44 µM (active)
CC(CO)CO	4.23% [at 95 µM]	
O=C1c2ccccc2C(=O)C1c1nc2ccccc2c(Br)c1O	-10.7%	
CC(C)(O)c1ccc(CNC(=O)c2cccnc2Oc2ccc3nonc3c2)cc1	-11.6%	
CCCCCCCCCCC(=O)O	0% [at 95 µM]	

System: thyroid hormone receptor (rat, GH3 cells)
Assay: qHTS assay to identify small molecule agonists of the thyroid receptor (TR) signaling pathway (AID 743066)
Conditions: GH3.TRE-Luc cells, TR agonist luciferase, 24 h; series mostly up to 83.9 µM; activation: at the top concentration

SMILES	activation	outcome
Brc1cc(Br)c(Oc2cc(Br)c(Br)cc2Br)cc1Br	-0.314%	
CC1CC(C)C(=O)C1=O (configuration not stated)	0.0674%	
O=C=Nc1cccc(C(F)(F)F)c1	-7.06%	
CCCCN1CCCC1C(=O)Nc1c(C)cc(C)cc1C (configuration not stated)	-3.98%	
O=C(OCC(O)CO)c1ccccc1Nc1ccnc2cc(Cl)ccc12 (configuration not stated)	-0.751% [at 39.4 µM]	
CCCCCCCCN	0.202%	
O=Cc1c2ccccc2c(Cl)c2ccccc12	0.266%	
CCC=CC#N	1.62%	
C=CC(=O)[O-].C=CC(=O)[O-].[Zn+2]	-0.0008%	
CC(C)=CCC1C(=O)N(c2ccccc2)N(c2ccccc2)C1=O	-5.22%	
CO/N=C(/C(=O)N[C@@H]1C(=O)N2C(C(=O)O)=C(COC(N)=O)CS[C@H]12)c1ccco1		inactive
C=C1CCC2CC1C2(C)C (configuration not stated)	-0.948%	
Cc1ccc(OC(=O)c2ccccc2O)cc1	-1.14%	
O=C(O)CCC(=O)C(=O)O		inactive
C=C1c2cccc(O)c2C(O)=C2C(=O)[C@]3(O)C(O)=C(C(N)=O)C(=O)[C@@H](N(C)C)[C@@H]3[C@@H](O)[C@H]12	1.37% [at 39.4 µM]	
CC(C)C=O	0.135% [at 95.2 µM]	
CN1C(C(=O)Nc2ccccn2)=C(O)c2sccc2S1(=O)=O	0.201% [at 39.4 µM]	
Cc1cscn1	4.46%	
CCC(OCCCOC)OC(C)=O (configuration not stated)	0.588% [at 95.2 µM]	
CC/C=C1/OC(=O)c2ccccc21	0.629%	

SMILES	activation	outcome
CCOC(=O)C1=C(C)NC(C)=C(C(=O)OC)C1c1cccc(Cl)c1Cl (configuration not stated)	-6.06%	
COc1cc(N)c(Cl)cc1C(=O)NC1CCN(CCCOc2ccc(F)cc2)CC1OC (configuration not stated)	-5.5% [at 39.4 µM]	
C=C(C)C(=O)OCCOCCOC(=O)C(=C)C	1.23%	
CC(=O)Oc1ccc([N+](=O)[O-])cc1CCl	0.157%	
O=C(Nc1cccc2c(=O)cc(-c3nn[nH]n3)oc12)c1ccc(OCCCCc2ccccc2)cc1	-5.31%	
Cc1ccccc1N=C(N)Nc1ccccc1C	-2.65%	
CCOC(=O)OC(C)OC(=O)[C@@H]1N2C(=O)[C@@H](NC(=O)[C@H](N)c3ccccc3)[C@H]2SC1(C)C (some centres not stated)	0.81% [at 39.4 µM]	
CC1=Nc2ccc3ccccc3c2C1(C)C	1.7%	
CC(C)c1nc(CN(C)C(=O)N[C@H](C(=O)N[C@@H](Cc2ccccc2)C[C@H](O)[C@H](Cc2ccccc2)NC(=O)OCc2cncs2)C(C)C)cs1		inactive
CC1=C(CC=O)C(C)(C)CCC1	-2.84%	
O=C(/C=C/c1ccccc1)OCCc1ccccc1	2.81%	
CN1C(=O)OC(C)(C)C1=O		inactive
CCN(CC)CCNC(=O)COc1ccc(OC)cc1	0.994%	
CC1CC(OC(=O)C(O)c2ccccc2)CC(C)(C)N1C (configuration not stated)		inactive
Cc1ccc(CO)cc1	1.35% [at 95.2 µM]	
NC1[C@H]2CN(c3nc4c(cc3F)c(=O)c(C(=O)O)cn4-c3ccc(F)cc3F)C[C@@H]12 (some centres not stated)	-6.03%	
CC(CO)CO	-0.609% [at 95.2 µM]	
O=C1c2ccccc2C(=O)C1c1nc2ccccc2c(Br)c1O	3.32%	
CC(C)(O)c1ccc(CNC(=O)c2cccnc2Oc2ccc3nonc3c2)cc1	-0.0025%	
CCCCCCCCCCC(=O)O	-3.33% [at 95.2 µM]	

System: not listed separately
Assay: qHTS assay to identify small molecule antagonists of the estrogen receptor alpha (ER-alpha) signaling pathway - cell viability counter screen (AID 743074);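 further: HEK293 cells carrying ER-alpha-UAS-bla reporter stimulated with 17beta-estradiol; nearly all actives have a fitted effect of over 45% in size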
Conditions: ERalpha-bla HEK293 viability, CellTiter-Glo luminescence, 18 h; series mostly up to 69.4 µM; activity, negative = cytotoxicity: at the top concentration

SMILES	activity, negative = cytotoxicity	Potency
Brc1cc(Br)c(Oc2cc(Br)c(Br)cc2Br)cc1Br	-18.2%	
CC1CC(C)C(=O)C1=O (configuration not stated)	11.7%	
O=C=Nc1cccc(C(F)(F)F)c1	-25.8%	
CCCCN1CCCC1C(=O)Nc1c(C)cc(C)cc1C (configuration not stated)	-13%	
O=C(OCC(O)CO)c1ccccc1Nc1ccnc2cc(Cl)ccc12 (configuration not stated)	-11.6% [at 32.6 µM]	
CCCCCCCCN	27.5%	
O=Cc1c2ccccc2c(Cl)c2ccccc12	-13.1%	
CCC=CC#N	-6.78%	
C=CC(=O)[O-].C=CC(=O)[O-].[Zn+2]	25.2%	
CC(C)=CCC1C(=O)N(c2ccccc2)N(c2ccccc2)C1=O	10.3%	
CO/N=C(/C(=O)N[C@@H]1C(=O)N2C(C(=O)O)=C(COC(N)=O)CS[C@H]12)c1ccco1		inactive
C=C1CCC2CC1C2(C)C (configuration not stated)	-6.63%	
Cc1ccc(OC(=O)c2ccccc2O)cc1	4.98%	
O=C(O)CCC(=O)C(=O)O		inactive
C=C1c2cccc(O)c2C(O)=C2C(=O)[C@]3(O)C(O)=C(C(N)=O)C(=O)[C@@H](N(C)C)[C@@H]3[C@@H](O)[C@H]12	-12.7% [at 32.6 µM]	
CC(C)C=O	10.1% [at 79.1 µM]	
CN1C(C(=O)Nc2ccccn2)=C(O)c2sccc2S1(=O)=O	7.14% [at 32.6 µM]	
Cc1cscn1	24.7%	
CCC(OCCCOC)OC(C)=O (configuration not stated)	11.7% [at 79.1 µM]	
CC/C=C1/OC(=O)c2ccccc21	-4.09%	

SMILES	activity, negative = cytotoxicity	Potency
CCOC(=O)C1=C(C)NC(C)=C(C(=O)OC)C1c1cccc(Cl)c1Cl (configuration not stated)	5.01%	
COc1cc(N)c(Cl)cc1C(=O)NC1CCN(CCCOc2ccc(F)cc2)CC1OC (configuration not stated)	-5.61% [at 32.6 µM]	
C=C(C)C(=O)OCCOCCOC(=O)C(=C)C	-8.68%	
CC(=O)Oc1ccc([N+](=O)[O-])cc1CCl	13.6%	
O=C(Nc1cccc2c(=O)cc(-c3nn[nH]n3)oc12)c1ccc(OCCCCc2ccccc2)cc1	10.4%	
Cc1ccccc1N=C(N)Nc1ccccc1C	-17%	
CCOC(=O)OC(C)OC(=O)[C@@H]1N2C(=O)[C@@H](NC(=O)[C@H](N)c3ccccc3)[C@H]2SC1(C)C (some centres not stated)	8.59% [at 32.6 µM]	
CC1=Nc2ccc3ccccc3c2C1(C)C	12.4%	
CC(C)c1nc(CN(C)C(=O)N[C@H](C(=O)N[C@@H](Cc2ccccc2)C[C@H](O)[C@H](Cc2ccccc2)NC(=O)OCc2cncs2)C(C)C)cs1		inactive
CC1=C(CC=O)C(C)(C)CCC1	-9.03%	
O=C(/C=C/c1ccccc1)OCCc1ccccc1	23.1%	
CN1C(=O)OC(C)(C)C1=O		inactive
CCN(CC)CCNC(=O)COc1ccc(OC)cc1	2.38%	
CC1CC(OC(=O)C(O)c2ccccc2)CC(C)(C)N1C (configuration not stated)		inactive
Cc1ccc(CO)cc1	6.8% [at 79.1 µM]	
NC1[C@H]2CN(c3nc4c(cc3F)c(=O)c(C(=O)O)cn4-c3ccc(F)cc3F)C[C@@H]12 (some centres not stated)	-6.46%	
CC(CO)CO	-6.7% [at 79.1 µM]	
O=C1c2ccccc2C(=O)C1c1nc2ccccc2c(Br)c1O	4.83%	
CC(C)(O)c1ccc(CNC(=O)c2cccnc2Oc2ccc3nonc3c2)cc1	2.75%	
CCCCCCCCCCC(=O)O	-15.4% [at 79.1 µM]	
